A short description of assay [1]: qHTS assay to identify small molecule antagonists of the estrogen receptor alpha (ER-alpha) signaling pathway using the BG1 cell line in the presence of 0.1 nM 17-beta-estradiol - cell viability counter screen (AID 1259241). Further: nearly all actives have a fitted effect of over 40% in size. The gist of the method: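 CellTiter-Fluor read (30 min, 37C) on ER-alpha/ERE-luc VM7Luc4E2 cells; 22 hr compound treatment; agonist 0.1 nM E2 final; same-well multiplex.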
In general terms: In qHTS, concentration-response curves come from the screen itself.

Assay [2] can be described thus: qHTS assay to identify small molecule antagonists of the androgen receptor (AR) signaling pathway using the MDA cell line in the presence of 0.5 nM R1881 - cell viability counter screen (AID 1259242). Further: nearly all actives have a fitted effect of over 45% in size. The gist of the method: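 Steps: plate MDA-kb2 cells, rest 5 hr at 37C without CO2; pin in compounds in DMSO; add R1881 to 0.5 nM final; incubate 16 hr; add CellTiter-Fluor, 30 min; read fluorescence.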

Assay [3] has as its target Androgen receptor (Homo sapiens) (UniProt P10275). Put plainly: qHTS assay to identify small molecule antagonists of the androgen receptor (AR) signaling pathway using the MDA cell line in the presence of 0.5 nM R1881 (AID 1259243). Further: nearly all actives have a fitted effect of over 50% in size. The essentials:
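Stably transfected MDA-kb2 cells express luciferase from an MMTV promoter bearing both AR and GR response elements. Compounds plus 0.5 nM R1881 (final) were incubated 16 hr at 37C without CO2, then luminescence measured.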

Assay [4] deals with Estrogen receptor (Homo sapiens) (UniProt P03372). The assay can be described thus: qHTS assay to identify small molecule antagonists of the estrogen receptor alpha (ER-alpha) signaling pathway using the BG1 cell line in the presence of 0.1 nM 17-beta-estradiol (AID 1259244). Further: nearly all actives have a fitted effect of over 50% in size. The essentials:
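Antagonist mode: compounds in DMSO are pinned onto VM7Luc4E2 reporter cells, 0.1 nM final 17beta-estradiol is added, and after 22 h at 37C luciferase luminescence is measured with ONE-Glo.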

Assay [5] is described as follows: qHTS assay to identify small molecule HDAC inhibitors (AID 1259364). Further: potency means the concentration at half of the fitted maximal effect.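 Further: wild-type HCT-116 cells with endogenous class I/II HDAC activity; nearly all actives have a fitted effect of over 45% in size.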 The essentials:
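Cells (HCT-116, wild type) are seeded at 1,500 per well, incubated overnight, treated with compound in DMSO for 2 hr, then developed with HDAC-Glo I/II reagent for 30 min at room temperature.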

The nature of assay [6]: qHTS assay to identify small molecule agonists of the sonic hedgehog signaling (Shh) pathway - cell viability counter screen (AID 1259366). Further: nearly all actives have a fitted effect of over 50% in size. The gist of the method:
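Fluorescence from CellTiter-Fluor reports live cells in this counter screen. NIH/3T3-derived Gli1-Luc reporter cells receive test compounds for 24hr at 37C; reagent goes in at 23hr.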

Assay [7] in a line: qHTS assay to identify small molecule antagonists of the sonic hedgehog signaling (Shh) pathway - cell viability counter screen (AID 1259367). Further: nearly all actives have a fitted effect of over 55% in size. The essentials:
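Tox21 library chemicals were tested on a Gli1-Luc NIH/3T3 clone (2,000 cells/well) stimulated by conditioned medium; viability was quantified as fluorescence from CellTiter-Fluor reagent added at 23 hr.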

Assay [8] can be described thus: qHTS assay to identify small molecule agonists of the sonic hedgehog signaling (Shh) pathway (AID 1259368; calls by dose curve;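 further: NIH/3T3-derived 3T3Gli1-Luc cells carrying a stable Gli1-driven firefly luciferase reporter; series mostly up to about 92 µM; nearly all actives have a fitted effect of over 15% in size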). The essentials: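 Cells of a mouse NIH/3T3 clone stably expressing luciferase under the Gli1 transcriptional response element are exposed to test chemicals for 24 hr at 37 C. Pathway activation is detected as a rise in luminescence.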
Assay [9] can be described thus: qHTS assay to identify small molecule antagonists of the sonic hedgehog signaling (Shh) pathway (AID 1259369; calls by dose curve; further: nearly all actives have a fitted effect of over 45% in size). The gist of the method:
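Cells are plated and held 4hr at 37 C, compounds (DMSO) are pinned in, conditioned medium is added to stimulate the pathway, and after 24hr luciferase reagent is added for 30min before luminescence is read.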

The target of assay [10] is Estrogen receptor beta (Homo sapiens) (UniProt Q92731). Put plainly: qHTS assay to identify small molecule agonists of the estrogen receptor beta (ER-beta) signaling pathway (AID 1259377; active means well fitted activation curve with a large enough effect in the signal ratio in the repeat runs, not every such curve was filed as active; the % refers to the signal ratio). The essentials: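 Screening used GripTite ER-beta-UAS-bla cells held in 2% charcoal-stripped FBS medium. After overnight (16 hr) compound incubation at 37C, beta-lactamase activity was detected with a FRET substrate by fluorescence.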

Assay [11] is described as follows: qHTS assay to identify small molecule agonists of the androgen receptor (AR) signaling pathway in the presence of an antagonist - cell viability counter screen (AID 1259379).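 Further: MDA-kb2 human breast cancer cells carrying an MMTV luciferase reporter; series mostly up to about 92 µM; nearly all actives have a fitted effect of over 25% in size.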 The essentials:
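Cytotoxicity is assessed by CellTiter-Fluor in MDA-kb2 cells carrying an MMTV-driven luciferase reporter. Cells receive 3.0uM nilutamide plus compounds at 15 concentrations and incubate 16 hr at 37C without CO2 before fluorescence reading.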

Assay [12] in a line: qHTS assay to identify small molecule agonists of the estrogen receptor beta (ER-beta) signaling pathway - cell viability counter screen (AID 1259380). Further: nearly all actives have a fitted effect of over 30% in size. The essentials:
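Cytotoxicity is measured in parallel with the reporter screen: after 16 hr compound exposure at 37C and a 2 hr LiveBLAzer step, CellTiter-Glo is added to the same ER-beta-UAS-bla HEK293T wells and luminescence read after 30 min.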

The target in assay [13] is Androgen receptor (Homo sapiens) (UniProt P10275). Put plainly: qHTS assay to identify small molecule agonists of the androgen receptor (AR) signaling pathway in the presence of an antagonist (AID 1259381; calls by dose curve; further: nearly all actives have a fitted effect of over 15% in size; further: potency means the concentration at half of the fitted maximal effect). The essentials:
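Agonist-mode confirmation screen: human MDA-kb2 cells stably expressing luciferase under an MMTV promoter bearing AR and GR response elements, co-treated with 3.0uM nilutamide (final). Luminescence measured after 16hr compound incubation.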

Assay [14] in a line: qHTS assay to identify small molecule antagonists of the estrogen receptor beta (ER-beta) signaling pathway - cell viability counter screen (AID 1259382). Further: series mostly up to about 92 µM; nearly all actives have a fitted effect of over 55% in size. The essentials: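 Cytotoxicity counter screen multiplexed with the beta-lactamase antagonist assay: GripTite HEK293T ER-beta-bla cells were treated 16 hr with test chemicals in the presence of 1nM 17-beta-estradiol, and viability was measured by CellTiter-Glo.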

In assay [15] the target is Estrogen receptor (Homo sapiens) (UniProt P03372). The assay can be described thus: qHTS assay to identify small molecule agonists of the estrogen receptor alpha (ER-alpha) signaling pathway in the presence of an antagonist (AID 1259383; calls by dose curve; further: top concentration of the series differs between compounds; nearly all actives have a fitted effect of over 15% in size). The gist of the method: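 Agonist-mode confirmation in the presence of the ER antagonist ICI-182,780 at 10.0nM final. Breast-derived VM7Luc4E2 reporter cells were exposed to compounds for 22hr, and ERE-driven luciferase was quantified by luminescence.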

Assay [16] in a line: qHTS assay to identify small molecule agonists or antagonists of the thyroid stimulating hormone receptor (TSHR) signaling pathway - wild type cell line counter screen (AID 1259384; calls by dose curve). The essentials:
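Wild-type Hek293 cells, 800/well, 18 h at 37C, then compound with Ro20-1724 for 30 min RT. cAMP by HTRF (cAMP-d2/anti-cAMP cryptate), 1 h RT, fluorescence read. 15 concentrations, triplicates.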

In assay [17] the target is Thyrotropin receptor (Homo sapiens) (UniProt P16473). Put plainly: qHTS assay to identify small molecule antagonists of the thyroid stimulating hormone receptor (TSHR) signaling pathway (AID 1259385; calls by dose curve; further: nearly all actives have a fitted effect of over 20% in size). The gist of the method: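 TSHR-HEK293 cells (800/well) plated 18 h, then compounds with Ro20-1724 and TSH at 1.5 ng/mL final, 30 min at room temperature. cAMP quantified by HTRF (cAMP-d2/anti-cAMP-cryptate, 1 h); 15 concentrations in triplicate.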

A short description of assay [18]: qHTS assay to identify small molecule HDAC inhibitors - cell viability counter screen (AID 1259365). Further: series mostly up to about 92 µM; nearly all actives have a fitted effect of over 50% in size. The gist of the method:
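To flag cytotoxic hits, 1,500 wild-type HCT-116 cells per well, plated the day before, receive test compounds for 2hr at 37 C before CellTiter-Glo reagent and a luminescence read.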

Assay [19] has as its target Estrogen receptor beta (Homo sapiens) (UniProt Q92731). The assay can be described thus: qHTS assay to identify small molecule antagonists of the estrogen receptor beta (ER-beta) signaling pathway (AID 1259378; active means well fitted inhibition curve with a large enough effect in the signal ratio in the repeat runs, not every such curve was filed as active; the % refers to the signal ratio). The essentials:
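ER-beta-UAS-bla HEK293T cells in 2% charcoal-stripped FBS medium treated with compound plus 1nM final 17-beta-estradiol for 16 hr at 37C. Beta-lactamase reporter read by FRET substrate fluorescence after 2 hours at room temperature.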

Assay [20] is described as follows: qHTS assay to identify small molecule phospholipidosis (PLD) inducers (AID 1259344; active means well fitted curve in the direction sought with a large enough effect; an effect the other way counts as inactive or inconclusive). The gist of the method:
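Image-based: LipidTOX Red pit count/intensity per well and per cell; HepG2, 24 h compound at 37 C, PFA fixation, Hoechst counterstain.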

The structures appear in SMILES notation. Results filed as inconclusive are left out. The source made the active and inactive calls. Unless noted, the call rests on the fitted dose curve; in most records, active means well fitted curve in the direction sought with a large enough effect in the repeat runs; inconclusive means weak or mixed curves; inactive means no such curve, though single readings can be large; an effect the other way counts as inactive or inconclusive.

Chain of Estrogen receptor (Homo sapiens) (P03372 whole entry, looked up): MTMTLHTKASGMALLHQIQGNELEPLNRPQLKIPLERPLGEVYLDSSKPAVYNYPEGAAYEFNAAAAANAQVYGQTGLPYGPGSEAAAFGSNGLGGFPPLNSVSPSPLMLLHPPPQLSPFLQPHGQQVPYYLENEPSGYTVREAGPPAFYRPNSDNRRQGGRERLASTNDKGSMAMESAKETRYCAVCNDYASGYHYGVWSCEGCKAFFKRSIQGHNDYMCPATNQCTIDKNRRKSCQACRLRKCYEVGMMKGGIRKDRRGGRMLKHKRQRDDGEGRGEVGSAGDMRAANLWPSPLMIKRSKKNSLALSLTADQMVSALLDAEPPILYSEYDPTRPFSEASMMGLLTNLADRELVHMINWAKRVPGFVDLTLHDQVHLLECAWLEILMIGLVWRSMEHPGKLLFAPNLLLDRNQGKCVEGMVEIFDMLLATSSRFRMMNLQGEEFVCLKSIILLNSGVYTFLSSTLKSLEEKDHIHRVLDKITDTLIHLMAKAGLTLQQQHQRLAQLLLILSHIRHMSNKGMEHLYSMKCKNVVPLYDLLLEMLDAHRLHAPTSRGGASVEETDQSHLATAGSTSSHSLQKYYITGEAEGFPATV
Chain of Estrogen receptor beta (Homo sapiens) (Q92731 whole entry, looked up): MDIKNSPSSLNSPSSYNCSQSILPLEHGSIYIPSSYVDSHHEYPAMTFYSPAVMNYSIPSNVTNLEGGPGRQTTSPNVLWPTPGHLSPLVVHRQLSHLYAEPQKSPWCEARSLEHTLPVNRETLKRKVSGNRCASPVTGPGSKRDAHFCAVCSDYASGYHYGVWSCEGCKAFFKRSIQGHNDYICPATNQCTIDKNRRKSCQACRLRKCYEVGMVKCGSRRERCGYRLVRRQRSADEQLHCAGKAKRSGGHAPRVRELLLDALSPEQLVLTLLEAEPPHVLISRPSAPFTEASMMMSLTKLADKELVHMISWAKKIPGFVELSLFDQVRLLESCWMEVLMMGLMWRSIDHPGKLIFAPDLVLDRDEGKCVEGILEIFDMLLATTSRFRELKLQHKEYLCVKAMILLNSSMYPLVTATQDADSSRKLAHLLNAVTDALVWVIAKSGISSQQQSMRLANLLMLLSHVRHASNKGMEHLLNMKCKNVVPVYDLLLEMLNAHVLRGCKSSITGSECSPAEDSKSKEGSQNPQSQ
Chain of Androgen receptor (Homo sapiens) (P10275 whole entry, looked up): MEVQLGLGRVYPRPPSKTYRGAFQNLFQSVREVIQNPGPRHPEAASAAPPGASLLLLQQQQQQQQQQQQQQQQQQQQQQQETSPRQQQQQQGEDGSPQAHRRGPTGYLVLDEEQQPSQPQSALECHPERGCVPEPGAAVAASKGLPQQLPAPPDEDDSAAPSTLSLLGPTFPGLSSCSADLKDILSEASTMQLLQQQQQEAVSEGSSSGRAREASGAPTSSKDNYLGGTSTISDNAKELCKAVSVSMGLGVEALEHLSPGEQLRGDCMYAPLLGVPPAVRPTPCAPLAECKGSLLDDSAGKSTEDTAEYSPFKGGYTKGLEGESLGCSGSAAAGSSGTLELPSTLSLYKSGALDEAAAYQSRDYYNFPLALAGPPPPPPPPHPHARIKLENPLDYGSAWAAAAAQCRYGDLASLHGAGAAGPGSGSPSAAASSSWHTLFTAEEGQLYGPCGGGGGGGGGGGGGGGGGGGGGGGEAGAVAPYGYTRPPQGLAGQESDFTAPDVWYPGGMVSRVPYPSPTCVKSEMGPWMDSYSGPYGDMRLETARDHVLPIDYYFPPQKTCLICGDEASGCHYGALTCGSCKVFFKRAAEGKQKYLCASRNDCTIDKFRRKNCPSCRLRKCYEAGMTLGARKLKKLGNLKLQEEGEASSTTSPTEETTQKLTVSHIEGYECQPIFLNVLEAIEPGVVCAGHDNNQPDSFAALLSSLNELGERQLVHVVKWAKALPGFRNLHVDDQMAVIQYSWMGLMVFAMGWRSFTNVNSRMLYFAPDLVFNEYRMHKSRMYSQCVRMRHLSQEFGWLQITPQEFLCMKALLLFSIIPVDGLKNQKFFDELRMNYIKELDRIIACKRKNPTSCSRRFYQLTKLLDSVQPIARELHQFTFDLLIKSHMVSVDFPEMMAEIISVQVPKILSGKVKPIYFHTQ
Chain of Thyrotropin receptor (Homo sapiens) (P16473 whole entry, looked up): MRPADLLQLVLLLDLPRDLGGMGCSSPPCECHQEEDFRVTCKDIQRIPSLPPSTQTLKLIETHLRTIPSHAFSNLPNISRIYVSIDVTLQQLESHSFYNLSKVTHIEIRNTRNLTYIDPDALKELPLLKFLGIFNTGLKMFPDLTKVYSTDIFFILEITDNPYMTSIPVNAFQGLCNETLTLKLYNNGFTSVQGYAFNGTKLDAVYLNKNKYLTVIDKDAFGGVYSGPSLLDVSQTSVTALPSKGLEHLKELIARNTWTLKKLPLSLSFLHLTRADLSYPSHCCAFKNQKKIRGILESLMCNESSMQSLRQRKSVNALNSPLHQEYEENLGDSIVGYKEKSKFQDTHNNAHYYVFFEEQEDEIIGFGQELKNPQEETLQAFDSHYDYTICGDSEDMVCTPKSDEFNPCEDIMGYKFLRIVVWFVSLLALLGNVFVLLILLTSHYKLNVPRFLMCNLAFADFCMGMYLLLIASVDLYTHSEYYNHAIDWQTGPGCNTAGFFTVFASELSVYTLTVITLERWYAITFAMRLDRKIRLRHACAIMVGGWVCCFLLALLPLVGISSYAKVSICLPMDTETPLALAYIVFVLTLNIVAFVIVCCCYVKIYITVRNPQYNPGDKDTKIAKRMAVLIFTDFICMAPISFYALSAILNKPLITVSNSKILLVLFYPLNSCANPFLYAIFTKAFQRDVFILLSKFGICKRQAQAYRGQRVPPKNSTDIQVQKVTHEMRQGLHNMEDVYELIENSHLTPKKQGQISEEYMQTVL

Regarding `CCN(CC)CC(=O)OCC(=O)[C@@]1(O)CC[C@H]2[C@@H]3CCC4=CC(=O)CC[C@]4(C)[C@H]3[C@@H](O)C[C@@]21C`, the Potency entry in assay [1], in [2], in assay [3], in [4], in [5] and in [6] was “inactive” in each case. Further, the Potency result in assay [7], in [8], in assay [9], in [10], in [11] and in assay [12] was “inactive” throughout. Moreover, the Potency result in [14], in [15] and in [17] was “inactive” in each case. Also, in assay [13], the Potency was 0.211 µM (active). In assay [16], the result was inactive.

Take `N#C[C@@H]1CC(F)(F)CN1C(=O)CNC1CC2CCC(C1)N2c1ncccn1` (stereo partly drawn): the Potency result in assay [1], in assay [2], in assay [3], in [4], in assay [7] and in assay [8] was “inactive” in each case. Moreover, the Potency entry in assay [9], in [10], in assay [12], in [13], in assay [14] and in assay [15] was “inactive” each time. Moreover, in [17], the Potency entry was “inactive”. Moreover, the compound was called inactive in assay [18].

With `Cc1nc(C)c(C)nc1C`, the Potency result in [1], in assay [2], in assay [3], in assay [4], in assay [5] and in [6] was “inactive” in each case. Further, the Potency entry in [7], in [8], in assay [9], in assay [10], in assay [19] and in [11] was “inactive” in each case. Moreover, the Potency result in [12], in [13], in [14], in assay [15] and in assay [17] was “inactive” each time. In addition, the compound was classed as inactive in assay [18] and in assay [16].

`CCC[Si](OC)(OC)OC`: the Potency result in assay [1], in [2], in [3], in assay [4], in assay [6] and in [7] was “inactive” each time. The Potency result in [8], in [10], in [19], in [11], in assay [12] and in [13] was “inactive” in each case. Besides, the Potency entry in assay [14], in assay [15] and in assay [17] was “inactive” throughout. Moreover, the compound was called inactive in assay [18] and in assay [16].

With `Cc1ccc2c(Cl)cc(Cl)c(O)c2n1`, the Potency result in [1], in assay [2], in assay [3], in [4], in assay [5] and in assay [6] was “inactive” each time. The Potency result in [7], in [8], in assay [9], in assay [10], in assay [19] and in [12] was “inactive” in each case. Also, the Potency entry in assay [13], in assay [14], in assay [15] and in [17] was “inactive” throughout. Besides, the compound was called inactive in assay [18] and in assay [16].

In the case of `CCCCCCCCCCCCCCCCC(=O)O`, the Potency entry in assay [1], in assay [2], in assay [3], in assay [5], in assay [6] and in assay [8] was “inactive” in each case. Further, the Potency result in [9], in assay [10], in [19], in [11], in assay [12] and in [13] was “inactive” in each case. The Potency result in assay [14] and in [17] was “inactive” throughout. Further, the call in [18] and in [16] was inactive.

On to `CC[C@H](NC(C)C)[C@H](O)c1ccc(O)c2[nH]c(=O)ccc12`, for which the Potency result in assay [1], in [2], in [3], in assay [4], in assay [20] and in assay [5] was “inactive” each time. Besides, the Potency entry in assay [6], in assay [7], in assay [8], in [9], in assay [12] and in assay [13] was “inactive” in each case. The Potency entry in assay [14] and in assay [15] was “inactive” in each case. For the same compound, the compound was classed as inactive in [18].

With `COC(=O)/C=C/C(C)=C\C=C\C(C)=C\C=C\C=C(C)\C=C\C=C(C)\C=C\C(=O)O`, the Potency result in assay [1], in assay [2], in assay [3], in assay [4], in assay [6] and in [8] was “inactive” throughout. In addition, the Potency entry in assay [9], in assay [10], in assay [19], in assay [12], in [13] and in assay [14] was “inactive” in each case. The Potency entry in [15] and in [17] was “inactive” throughout. The Potency in assay [5] was 24.3 µM (active). The call in assay [18] and in assay [16] was inactive.
